In the supplement of paper PMC10338343:
± gives the standard deviation. Over roughly 3,000 sequences, “pre-steady-state target cleavage rate” has its median near 0.0079; the highest 2% begin near 0.2. Shown is part of a subset that was picked to be rich in the highest values.

Each sequence was assayed on MILI (PIWIL2) piRISC loaded with piRNA #2 (26 nt) (assay: pre-steady-state target cleavage rate (min^-1); MIWI and MILI are mouse PIWI proteins and EfPiwi is from a freshwater sponge; tags in brackets are library labels; higher = faster piRNA-guided slicing of the target). Conditions: guide: piRNA #2 5'p-UUAGGUAACCCAGUAGAUCCAGAGGA; auxiliary factor: 500 nM mouse GTSF1.
Description: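 Cleave-'n-Seq: a library of target RNAs (target site embedded in constant flanks, ACAGCATTCCGCGTTAGTGATATCCG... 5' flank; DNA-blocked outside the site) at 0.1 nM was incubated with 1 nM active mouse MILI or MIWI piRISC (synthetic 5'-monophosphorylated piRNA guide) with or without 500 nM mouse GTSF1 at 33 °C for 1 min to 16 h. Uncleaved targets were sequenced and normalised to non-target controls, and the pooled three trials were fitted to a burst-and-steady-state model to give the pre-steady-state cleavage rate (min^-1; k3 is constrained to at most 1e-4). Sequence is the target site only; target names encode pairing extent (gX:gY) and contiguous / 1-mismatch / 2-mismatch / bulge geometry. Fits with R² ≤ 0 are excluded.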

Sequence | pre-steady-state target cleavage rate
CUUAAGCUCUGGAUCUACUGGGUUCCCUAA | 0.0477 ± 0.017
CUUAAGGAGACGAUCUACUGGGUUACCUAU [g2:g19:cont:t1U] | 0.00667 ± 0.0036
CUUAACCUCUGGAUUACUGGGUUACCUAA | 0.0792 ± 0.024
CUUAAGGUCUGCAUCUACUGGGUAACCUAA | 0.00707 ± 0.006
CUUAAGCUCUGGAUUACUGGGUUACCUAA | 0.0142 ± 0.0047
CUUAUCCUCUCGUUCUACUGGGUUACCUAA | 0.136 ± 0.021
CUUAUCCUCUGGAACUACUGGGUUACCUUA | 0.266 ± 0.073
CUUAAGCUCUGGAUCUACUGGGUUCACCUAA | 0.0506 ± 0.017
CUUAACCUCUGGAUCUACUGGGUUAGCCUAA | 0.15 ± 0.035
CUUAAGCUCUGGAUCUACUGGGUGUACCUAA | 0.0345 ± 0.0091
CUUAUCGUCUCGAUCUACUGGGUUACCUAA | 0.0585 ± 0.014
CUUAAGGACUGGAUCUACUGGGUUACCUUAA | 0.0243 ± 0.014
CUUAACCUCUGGAACUACUGGGUUACCUAA | 0.133 ± 0.03
CUUAUCCCUCUGGAUCUACUGGGUUACCUAA | 0.0911 ± 0.022
CUUAACCUCUGCAUCUACUGGGUUACCUUA | 0.178 ± 0.048
CUUAUCCUCUGGAGUCUACUGGGUUACCUAA | 0.175 ± 0.039
CUUAUCCUCUGGAUCAACUGGGUUUCCUAA | 0.199 ± 0.072
CUUAAGCUCAGGAUCUACUGGGUUUCCUAA | 0.0265 ± 0.01
CUUAAGCUCUGGAUCUACCGGGUUACCUAA | 0.0213 ± 0.0061

Sequence | pre-steady-state target cleavage rate
CUUAUCCUCUGGUUCUACUGGGUUACCUUA | 1.12 ± 0.39
CUUAAGGUCUGGAUCUAGUGGGUUACGUAA | 0.0114 ± 0.004
CUUAACCACUGGUUCUACUGGGUUACCUAA | 0.112 ± 0.019
CUUAUCCUCUGGAUCUUCUGGGUUACCUAA | 0.105 ± 0.019
CUUAUCCUCUCGAUCUACUCGGUUACCUAA | 0.0053 ± 0.0015
CUUAACCUCUGGAUCUACUGGGUUUACCUAA | 0.0817 ± 0.019
CUUAUCCUCUGCAUCUACUGGGUUACCUUA | 0.466 ± 0.13
CUUAUCCUCUGGUAUCUACUGGGUUACCUAA | 1.05 ± 0.33
CUUAACCUCUGGAUCUCUGGGUUACCUAA | 0.00889 ± 0.0054
CUUAUCCUCUGGAUCUACUGGGUUACCUAC [g2:g26:cont:t1C] | 0.105 ± 0.014
CUUAACCUCUGGAUCUAUUGGGUUACCUAA | 0.0785 ± 0.023
CUUAAGCUCUGGUUCUACUGGGUUACCAAA | 0.199 ± 0.063
CUUAUCCUCUCCUUCUACUGGGUUACCUAA | 0.106 ± 0.023
CUUAAGGUCUGGAUCUACAGGGUUACCAAA | 0.106 ± 0.017
CUUAAGCUCUGGAUCCACUGGGUUACCUAA | 0.0284 ± 0.0092
CUUAUCCUCUGGAUCUCUGGGUUACCUAA | 0.0227 ± 0.01
CUUAACCUCUGCAUCUACUGGGUUUCCUAA | 0.14 ± 0.059
CUUAUCCUCUGGUUCUACUGGGUUUCCUAA | 2.2 ± 1.7
CUUAAGGAGUGGAUCUUCUGGGUUACCUUA | 0.014 ± 0.007

Sequence | pre-steady-state target cleavage rate
CUUAAGCUCAGGAUCAACUGGGUUACCUAA | 0.0432 ± 0.014
CUUAACCUCAGCAUCUACUGGGUUACCUAA | 0.111 ± 0.027
CUUAUCCUCUGGAUCUACUGGGUUCCCUAA | 0.321 ± 0.13
CUUAUCCUCUGGAUCUACUGGGUAACCUAA | 0.0929 ± 0.021
CUUAACCUCUGGAUCUACUGGGUUUCCUUA | 0.225 ± 0.066
CUUAACCUCUGGAUCUACGGGGUUACCUAA | 0.0813 ± 0.012
CUUAAGGUGUGGAUCAACUGGGUUACCUAA | 0.014 ± 0.0076
CUUAACCUCUCGAUCUACUGGGUAACCUAA | 0.0796 ± 0.017
CUUAUCCUCUGGAUCUACUGGGUGACCUAA | 0.0696 ± 0.014
CUUAAGCUCAGGAUCUACUGCGUUACCUAA | 0.0105 ± 0.0058
CUUAAGCUCUGGAUCUAGUGGGUUACCUAA | 0.0282 ± 0.0073
CUUAAGCUCUGGAUCUACUGGGUUACGUAA | 0.0464 ± 0.011
CUUAAGCUCUGCAUCUACUGGGUUACGUAA | 0.0499 ± 0.016
CUUAUCCUCUGGCUCUACUGGGUUACCUAA | 1.12 ± 0.3
CUUAACCUCUGGAUCUACUGGGUUUGCUAA | 0.305 ± 0.066
CUUAUCCUCUGGACUCUACUGGGUUACCUAA | 0.0887 ± 0.019
CUUAUCCUCUGAAUCUACUGGGUUACCUAA | 0.109 ± 0.023
CUUAACCUCUGGUUCUACUGGGUUACGUAA | 0.12 ± 0.043
CUUAUCCUCUGGAUCUACUGGGUUUCGUAA | 0.171 ± 0.071
